# HIF-2a block: HIF-2a reporter inhibitors, primary screen, luminescence, 786-0 RCC cells | actives 0.72% (n = 360,000) | 786-0 RCC cells HIF-2a reporter, luciferase luminescence, overnight | inhibition, % at 18.8 µM | AID 624352, 2012;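 active means inhibition of the luminescence signal of 40% or more relative to plate controls, in a single-dose primary screen at 18.75 µM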
# Shn3 3UTR inh: reduction of Shn3 3'UTR firefly luciferase signal, primary screen, Schnurri-3 inhibitor project, cell-based, Clone20 osteoblasts, set 2; actives 0.52% (n = 360,000); inhibition, % at 12.5 µM; Clone20 osteoblast Shn3 3'UTR firefly luciferase, 24 h; AID 588674, 2011;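 active means mean inhibition of at least 75% with every replicate also reaching 75%; inconclusive means mean inhibition at least 75% but some replicate below; inactive means mean inhibition below 75%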
# TRPM1 prom inh: inhibitors of MITF-dependent TRPM1 promoter reporter, primary screen, cell-based, SK-MEL-5, single point, luciferase. SK-MEL-5 TRPM1 promoter luciferase, 24 h. inhibition, % at 12.5 µM. actives 0.83% (n = 330,000);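 active means mean inhibition across replicates of 60% or more, whatever share of single replicates reaches that level; inconclusive means some that reach 60%, reason not given; inactive means mean inhibition across replicates below 60%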
# Peg3 promoter: Peg3 promoter-driven luciferase inhibitors, primary screen, cell-based, HeLa, luciferase luminescence. HeLa PEG-Prom luciferase reporter, overnight. inhibition, % at 20 µM. actives 1.7% (n = 360,000). AID 588405, 2011;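 active means inhibition of at least 50% at 20 µM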
# CF NFkB block: inhibitors of PAF-induced NF-kB signaling, primary screen, cell-based, GFP fluorescence, uHTS; AID 588850, 2011; KKLEB NF-kB-GFP reporter, GFP fluorescence overnight; inhibition, % at 5 µM; actives 0.86% (n = 360,000);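 active means at least 50% inhibition at 5 µM, scaled per plate between neutral and stimulator controls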;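 further: PAF is a Pseudomonas aeruginosa culture filtrate used as stimulus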
# KKLEB cytotox: cytotoxicity in KKLEB CF airway cells, primary screen, cytotoxicity control for CF NF-kB inhibitor project, cell-based, uHTS, fluorescence assay plates; KKLEB CF airway cells viability, ATPlite luminescence, overnight; stronger effect = lower value; cells stimulated with P. aeruginosa culture filtrate; activity change (cytotoxicity), % at 5 µM; actives 0.36% (n = 360,000); AID 602141, 2011;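 active means corrected activity change at or below -50% at 5 µM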
# Numbers stand for hits; n = inactive; u = inconclusive; x = not tested or not shown. Compounds with a hit are over-represented: about 2.7% of the library has one in this group of screens.
SMILES,HIF-2a block,Shn3 3UTR inh,TRPM1 prom inh,Peg3 promoter,CF NFkB block,KKLEB cytotox
O=C(CCl)N1CCN(S(=O)(=O)c2ccc3ccccc3c2)CC1,n,n,n,110,n,n
O=Nc1c(O)c2ccccc2c2ccccc12,n,n,97.3,96.5,89.0,-88.2
Cc1ccc(NCC(=O)N/N=C\c2ccc([N+](=O)[O-])o2)cc1,n,n,68,n,n,n
COCCN(C(=O)CCC(=O)Nc1cc(C)on1)C(C(=O)NC1CCCC1)c1ccccc1C (stereo unspecified),n,n,n,n,n,n
O=c1[nH]c(-c2ccccn2)nc2sc(-c3ccccc3)cc12,n,n,n,96,n,n
Nc1ccccc1O,n,n,n,n,53,n
O=C1C2C3C=CC(C3)C2C(=O)N1c1ccc(Cc2ccncc2)cc1 (stereo unspecified),n,n,n,n,n,n
CCN(CC)c1ccc2c(cc1=O)[C@@H](NC)CCc1cc(OC)c(OC)c(OC)c1-2,n,n,66,n,n,n
Cc1nc2ccc(NC(=O)c3cccc(S(=O)(=O)N(C)c4ccccc4)c3)cc2s1,n,90,n,n,n,n
CC(C)C[C@H]1CNC(=S)N1C[C@H]1CCCN1C[C@H](CC(C)C)N1C[C@H](Cc2ccc(O)cc2)N(CC2CCCCC2)C1=S,n,x,x,x,x,x
CCN1CCN(Cc2ccc(NC(=O)c3ccc(C)c(NC(=O)c4cncc(-c5cccs5)c4)c3)cc2C(F)(F)F)CC1,48,88,97,99,80,-85
COc1cccc(-c2cc3nc(NCc4ccc(C)cc4C)n(C)c(=O)c3s2)c1,n,n,x,n,n,n
CCn1c2ccccc2c2nnc(SCCCn3c(=O)[nH]c4ccccc43)nc21,n,n,n,50,n,n
COCCN(C(=O)c1ccc(C)c(S(=O)(=O)N2CCOCC2)c1)c1c(N)n(CC(C)C)c(=O)[nH]c1=O,n,n,n,n,n,n
O=C(Nc1cc(F)cc(F)c1)c1ccc(NCCc2ccccc2)c([N+](=O)[O-])c1,n,n,n,n,n,n
CCCCNc1c(-c2ccc(OC)c(Sc3ccc(OC)cc3)c2)nc2ccccn12,n,u,n,93,n,n
Cc1cc2nc(-c3nnnn3-c3c(C)cccc3C)c(=O)[nH]c2cc1C,n,x,x,x,x,x
O=C(c1ccc(S(=O)(=O)Cc2cc(F)ccc2F)c([N+](=O)[O-])c1)N1CCOCC1,n,n,x,n,n,n
COc1ccccc1N1CCN(C(=O)c2cccc(S(=O)(=O)N3c4ccccc4CC3C)c2)CC1 (stereo unspecified),n,n,n,78,n,n
COc1ccc(S(=O)(=O)N2CCCCC2)cc1NC(=O)CN(C)C1CCCCC1,n,n,n,n,n,n
Cc1cc(NC2CCCCC2)nc(NCc2ccccc2)n1,n,n,n,65,n,n
COc1ccc(C(NC(=O)C2CCN(CCOc3ccc(Cl)cc3)CC2)c2cccs2)cc1 (stereo unspecified),n,n,x,n,n,n
CCOC(=O)c1ccccc1Nc1cn(C(C)=O)c2ccccc12,n,n,n,n,n,n
Cc1cc(C)c(S(=O)(=O)/N=C2\C=C(NS(=O)(=O)c3ccccc3)C(=O)c3ccccc32)c(C)c1,n,n,n,n,51,n
COc1cc(-c2c(CCO)sc3ccccc23)cc(OC)c1OC,n,x,x,x,x,x
SMILES,HIF-2a block,Shn3 3UTR inh,TRPM1 prom inh,Peg3 promoter,CF NFkB block,KKLEB cytotox
CCOC(=O)c1cc(NC(=O)c2ccc(Cl)cc2)c(=O)n2c1oc1ccc(Cl)cc12,n,n,n,n,n,-58
O=C(O)CSc1cc(NS(=O)(=O)c2ccc(Cl)cc2)c2ccccc2c1O,n,n,n,n,81,n
CC(Nc1nc(N2CCNCC2)nc2ccccc12)c1ccccc1 (stereo unspecified),n,n,n,102,n,n
CCCCn1nnnc1C(c1cc2ccccc2o1)N(C)Cc1ccccc1 (stereo unspecified),n,x,x,x,x,x
CCN(CC)CCNc1ccc(CO)c2sc3ccccc3c(=O)c12,43,n,n,58,n,n
COc1ccc(NC(=O)C2(C)CCN2Cc2ccc(C(C)C)cc2)cc1OC (stereo unspecified),n,n,x,n,n,n
CCOc1cc2[nH]c(=O)n(Cc3ccc(C(=O)NCCCN4CCC(C)CC4)cc3)c(=O)c2cc1OCC,n,n,n,82.2,n,n
COc1ccc2c(c1)c(C(=O)O)c(C)n2-c1ccccc1,n,n,n,n,n,n
O=C1C=CN(C2OC(CO)C(O)C2O)C(=O)C1 (stereo unspecified),n,n,x,n,n,n
CCN(CC)c1ccc(NC2=C(Cl)C(=O)c3ccccc3C2=O)cc1,96,97,92,103,96,-93
Cc1ccc(/C=C/C(=O)c2c(C)cc(C)[nH]c2=O)cc1,n,n,n,n,n,n
C#CCOCCOCCOCCNc1nc(N2CCN(C(=O)CCCCCCCCCCNC(=O)[C@H]([C@@H](C)CC)n3cc(CCCCN=C(N)N)nn3)CC2)nc(N2CCN(C(=O)CCCCCCCCCCNC(=O)[C@@H]([C@H](C)O)n3cc(C)nn3)CC2)n1,n,n,65,n,n,n
Cc1ccc(CN2C3=NCCCN3c3ccccc32)cc1,n,n,n,n,n,n
COc1ccc(-c2nc3ccccc3n2Cc2ccc(C)cc2)cc1,n,n,n,n,n,n
O=C(/C=C/c1ccccc1Cl)OCC(=O)N1CCc2ccccc21,n,n,x,n,n,n
COc1ccc(Nc2cc(C)nc(NCc3ccccc3)n2)cc1,n,89,n,n,n,n
N#Cc1ccc(S(=O)(=O)N2CCCCC2c2cc(C(=O)NCc3ccccc3)no2)cc1 (stereo unspecified),n,n,x,n,n,n

# Compound activity: PubChem, several laboratories
